In PubChem BioAssay one finds composite z-score and z-score data, which are given here for 5 molecules.

Experiment [1] deals with Plasmodium falciparum Sir2 (PF13_0152, Sir2A). Kind of experiment: Plasmodium falciparum Sir2A binding compounds – biochemical, small-molecule microarray, 635 nm fluorescence, primary screen (AID 1098).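 Note: score merges spot fluorescence intensity with its signal-to-noise ratio.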 The conditions noted are these: fluorescence 635 nm, higher = more signal.
Experiment [2] is described as follows: probe aDKK1 binding to arrayed compounds – biochemical, biotinylated probe, 635/667 nm fluorescence, primary screen (AID 1099).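 Note: score merges 667nm spot fluorescence with signal to noise across triplicate slides.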 The conditions noted are these: small-molecule microarray, higher = more signal.
The nature of experiment [3]: probe aCHRDL2 binding to arrayed compounds – biochemical, biotinylated probe, 635/667 nm fluorescence, primary screen (AID 1100). The conditions noted are these: small-molecule microarray, higher = more signal.
Experiment [4] is described as follows: change in splice reporter luminescence, either direction, cell-based, HEK293, spliceosome inhibition project, primary screen (AID 1101).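 Note: HEK293 cells carrying a splicing-competent luciferase reporter gene; test concentration not given here.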 The conditions noted are these: HEK293 splicing luciferase reporter, 24 h, higher = more signal, called active from +8 up or from −8 down.
Experiment [5] deals with Fibroblast growth factor 10 (Homo sapiens) (UniProt O15520). Kind of experiment: compounds binding fibroblast growth factor 10 – biochemical, small-molecule microarray, 635 nm fluorescence, primary screen (AID 1102). The conditions noted are these: FGF10 binding, fluorescence 635 nm, higher = more signal.
Experiment [6] concerns glycogen synthase kinase-3 (GSK3A per assay name; protocol says GSK3B). Kind of experiment: compounds binding glycogen synthase kinase-3 – biochemical, small-molecule microarray, 635 nm fluorescence, GSK3A, primary screen (AID 1103). Note: the record names both GSK3A and GSK3B. The conditions noted are these: fluorescence 635 nm, higher = more signal.
The target in experiment [7] is Epidermal growth factor receptor (Homo sapiens) (UniProt P00533). Kind of experiment: compounds binding epidermal growth factor receptor – biochemical, small-molecule microarray, 635 nm fluorescence, primary screen (AID 1104).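 Note: score merges 667 nm emission intensity with spot signal to noise over triplicate slides.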 As to conditions: EGFR binding, higher = more signal.
For experiment [8], the target named is Follistatin-related protein 3 (Homo sapiens) (UniProt O95633). Kind of experiment: compounds binding follistatin-related protein 3 – biochemical, small-molecule microarray, 635 nm fluorescence, primary screen (AID 1105).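 Note: score merges emission near 667 nm and signal to noise per printed spot across three slides.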 As to conditions: FSTL3 binding, higher = more signal.
Experiment [9] deals with Dickkopf-related protein 1 (Homo sapiens) (UniProt O94907). Kind of experiment: small molecules binding DKK1 protein – biochemical, small-molecule microarray, 635 nm fluorescence scan, primary screen (AID 1106).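 Note: score merges emission near 667 nm with signal to noise over three replicate slides.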 The conditions noted are these: higher = more signal.
The test system of experiment [10] is Inhibin beta A chain (activin A). Kind of experiment: small molecules binding activin A – biochemical, small-molecule microarray, 635 nm fluorescence scan, primary screen (AID 1107).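 Note: mouse activin A protein probed at 4.33 µg/mL on printed slides; score merges bound-protein fluorescence near 667 nm with spot signal-to-noise.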 As to conditions: INHBA, higher = more signal.
Experiment [11] deals with Human papillomavirus type 1a protein E7 (residues 44-93). Kind of experiment: small molecules binding HPV E7 44-93 – biochemical, small-molecule microarray, residues 44-93, 635 nm fluorescence, primary screen (AID 1108).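 Note: E7 fragment applied at 1 µg/mL in TBST for 1 h at 4 C; score combines spot fluorescence with its signal to noise ratio.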 The conditions noted are these: fluorescence 635 nm, higher = more signal.
Experiment [12] in a line: hepatitis C replication reporter changes, two-sided – Huh7 cells, luciferase reporter, HCV replication inhibitor project, primary screen (AID 1109).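 Note: huh7 hepatoma cells harbouring a luciferase neomycin HCV replicon reporter; luciferase luminescence as measure of HCV replicon replication; test concentration not given here.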 As to conditions: Huh7 HCV replicon luciferase reporter, 48 h; higher = more signal.
The target of experiment [13] is Left-right determination factor 2 (Homo sapiens) (UniProt O00292). Briefly: small molecules binding LEFTY2 protein – biochemical, small-molecule microarray, 635 nm fluorescence scan, primary screen (AID 1110). As to conditions: higher = more signal.
Experiment [14] has as its target Calmodulin-1 (Homo sapiens) (UniProt P0DP23). Kind of experiment: small molecules binding calmodulin-1 with EGTA – biochemical, small-molecule microarray, Cy5-labelled CALM1, profiling panel (AID 1111).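 Note: labelled calmodulin applied in Tris saline Tween buffer holding calcium plus EGTA and DTT.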 As to conditions: Cy5-CALM1 binding fluorescence, higher = more signal.
Experiment [15] has the same target. Briefly: small molecules binding Ca-loaded calmodulin-1 – biochemical, small-molecule microarray, Cy5-labelled CALM1, plus calcium, artefact control for SMM control-protein annotation, profiling panel (AID 1112).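 Note: score merges spot fluorescence with signal to noise from triplicate slides.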 The conditions noted are these: Cy5-CALM1 binding fluorescence, higher = more signal.
A short description of experiment [16]: probe aWnt5a binding to arrayed compounds – biochemical, biotinylated probe, 635/667 nm fluorescence, primary screen (AID 1113).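 Note: score merges 667 nm fluorescence intensity with signal-to-noise per printed feature.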 As to conditions: small-molecule microarray, higher = more signal.
The nature of experiment [17]: probe aShh binding to arrayed compounds – biochemical, biotinylated probe, 635/667 nm fluorescence, primary screen (AID 1114).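 Note: probe is biotin-labelled aShh protein from a stem cell growth factor screen; measures binding of labelled protein to compounds printed on the slide; score merges feature fluorescence at 667 nm with signal-to-noise.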 As to conditions: small-molecule microarray, higher = more signal.
A short description of experiment [18]: probe aNog binding to arrayed compounds – biochemical, biotinylated probe, 635/667 nm fluorescence, primary screen (AID 1115).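 Note: probe is biotinylated aNog protein used at 0.15 µg/mL for 1 h at 4 C; z-score combines 667 nm fluorescence of each spot with its signal to noise.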 The conditions noted are these: small-molecule microarray, higher = more signal.
The target in experiment [19] is Torsin-1A-interacting protein 1 (Homo sapiens) (UniProt Q5JTV8). Kind of experiment: compound microarray binding of lysate hLAP1 – cell lysate, small-molecule microarray, COS7 lysate, 635/667 nm fluorescence, primary screen (AID 1116). As to conditions: 635 nm fluorescence, higher = more signal.
In experiment [20] the target is Alpha-bungarotoxin (Bungarus multicinctus) (UniProt P60615). Kind of experiment: compounds binding labelled alpha-BTX control protein – biochemical, small-molecule microarray, Alexa647 label, 635/667 nm fluorescence, artefact control for SMM control protein annotation, profiling panel (AID 1117). As to conditions: alpha-BTX-A647 binding fluorescence, higher = more signal.

The source made the active and inactive calls.

Chain of Fibroblast growth factor 10 (Homo sapiens) (O15520 whole entry, looked up): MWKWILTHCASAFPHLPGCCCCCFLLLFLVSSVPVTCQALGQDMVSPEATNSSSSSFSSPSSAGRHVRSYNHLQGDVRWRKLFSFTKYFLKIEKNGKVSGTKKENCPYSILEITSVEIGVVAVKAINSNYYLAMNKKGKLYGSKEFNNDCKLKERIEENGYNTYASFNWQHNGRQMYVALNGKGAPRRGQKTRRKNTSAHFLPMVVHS
Chain of Epidermal growth factor receptor (Homo sapiens) (P00533 whole entry, looked up): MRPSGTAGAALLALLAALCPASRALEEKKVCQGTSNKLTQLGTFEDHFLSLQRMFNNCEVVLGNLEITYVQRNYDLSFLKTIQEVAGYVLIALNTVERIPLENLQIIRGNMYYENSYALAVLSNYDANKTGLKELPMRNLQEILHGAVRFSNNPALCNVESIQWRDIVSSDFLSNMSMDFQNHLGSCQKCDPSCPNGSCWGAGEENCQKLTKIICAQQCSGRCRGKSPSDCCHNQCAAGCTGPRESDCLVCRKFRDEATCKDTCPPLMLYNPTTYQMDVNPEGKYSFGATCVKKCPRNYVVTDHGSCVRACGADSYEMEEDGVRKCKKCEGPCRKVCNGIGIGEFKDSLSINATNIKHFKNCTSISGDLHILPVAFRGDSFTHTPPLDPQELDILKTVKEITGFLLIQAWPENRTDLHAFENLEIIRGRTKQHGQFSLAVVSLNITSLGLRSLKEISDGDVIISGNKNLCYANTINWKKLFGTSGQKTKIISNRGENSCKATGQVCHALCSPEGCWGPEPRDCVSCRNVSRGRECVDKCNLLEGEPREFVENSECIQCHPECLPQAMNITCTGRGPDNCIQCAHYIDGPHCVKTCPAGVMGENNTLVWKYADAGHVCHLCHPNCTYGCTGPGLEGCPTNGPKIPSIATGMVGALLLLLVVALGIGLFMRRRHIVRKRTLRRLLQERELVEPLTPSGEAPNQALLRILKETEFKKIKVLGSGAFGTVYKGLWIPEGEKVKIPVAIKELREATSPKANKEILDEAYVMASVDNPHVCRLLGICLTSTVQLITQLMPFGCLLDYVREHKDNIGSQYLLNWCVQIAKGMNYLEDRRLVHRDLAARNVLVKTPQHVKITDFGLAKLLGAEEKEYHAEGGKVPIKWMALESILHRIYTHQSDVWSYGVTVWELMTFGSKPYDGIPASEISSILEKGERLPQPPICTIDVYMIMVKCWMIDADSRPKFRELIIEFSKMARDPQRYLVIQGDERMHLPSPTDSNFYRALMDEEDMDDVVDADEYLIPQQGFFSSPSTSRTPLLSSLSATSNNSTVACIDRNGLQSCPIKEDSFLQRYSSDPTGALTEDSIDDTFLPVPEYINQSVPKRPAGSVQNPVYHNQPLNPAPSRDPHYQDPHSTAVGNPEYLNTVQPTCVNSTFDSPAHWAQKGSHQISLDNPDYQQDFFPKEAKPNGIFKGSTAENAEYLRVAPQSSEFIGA
Chain of Alpha-bungarotoxin (Bungarus multicinctus) (P60615 whole entry, looked up): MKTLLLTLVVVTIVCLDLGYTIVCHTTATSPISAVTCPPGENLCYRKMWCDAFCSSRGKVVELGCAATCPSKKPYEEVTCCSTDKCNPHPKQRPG
Chain of Follistatin-related protein 3 (Homo sapiens) (O95633 whole entry, looked up): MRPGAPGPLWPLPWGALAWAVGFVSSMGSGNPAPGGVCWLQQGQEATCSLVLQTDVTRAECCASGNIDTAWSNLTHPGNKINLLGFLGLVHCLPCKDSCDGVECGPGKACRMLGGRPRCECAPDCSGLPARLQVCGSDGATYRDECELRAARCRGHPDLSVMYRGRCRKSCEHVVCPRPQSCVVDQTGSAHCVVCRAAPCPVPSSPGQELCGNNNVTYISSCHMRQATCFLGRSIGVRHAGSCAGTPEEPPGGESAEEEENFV
Chain of Torsin-1A-interacting protein 1 (Homo sapiens) (Q5JTV8 whole entry, looked up): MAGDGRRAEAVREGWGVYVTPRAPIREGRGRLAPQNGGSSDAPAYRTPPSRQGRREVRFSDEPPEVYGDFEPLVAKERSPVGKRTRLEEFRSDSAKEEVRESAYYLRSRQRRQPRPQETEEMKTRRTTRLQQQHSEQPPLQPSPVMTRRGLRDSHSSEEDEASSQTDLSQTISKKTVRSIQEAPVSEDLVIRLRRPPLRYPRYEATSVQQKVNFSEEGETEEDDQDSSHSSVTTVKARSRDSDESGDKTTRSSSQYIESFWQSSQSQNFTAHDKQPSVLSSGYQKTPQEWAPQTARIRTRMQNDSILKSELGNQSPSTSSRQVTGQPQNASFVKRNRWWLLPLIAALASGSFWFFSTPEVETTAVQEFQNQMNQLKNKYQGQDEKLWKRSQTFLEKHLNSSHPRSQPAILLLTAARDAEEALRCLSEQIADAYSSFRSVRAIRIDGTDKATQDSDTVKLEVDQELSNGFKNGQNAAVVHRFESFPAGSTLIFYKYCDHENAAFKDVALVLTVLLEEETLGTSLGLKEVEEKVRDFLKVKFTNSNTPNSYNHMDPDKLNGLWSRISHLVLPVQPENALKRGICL
Chain of Left-right determination factor 2 (Homo sapiens) (O00292 whole entry, looked up): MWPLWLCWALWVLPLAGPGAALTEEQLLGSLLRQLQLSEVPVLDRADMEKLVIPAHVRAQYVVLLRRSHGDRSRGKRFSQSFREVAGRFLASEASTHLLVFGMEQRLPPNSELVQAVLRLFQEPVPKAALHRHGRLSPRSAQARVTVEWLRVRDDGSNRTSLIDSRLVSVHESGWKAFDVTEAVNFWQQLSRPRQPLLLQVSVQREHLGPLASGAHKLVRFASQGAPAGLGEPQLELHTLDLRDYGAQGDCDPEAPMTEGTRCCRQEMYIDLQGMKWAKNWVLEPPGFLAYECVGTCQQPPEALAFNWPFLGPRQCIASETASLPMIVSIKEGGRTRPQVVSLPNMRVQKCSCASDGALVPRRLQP
Chain of Dickkopf-related protein 1 (Homo sapiens) (O94907 whole entry, looked up): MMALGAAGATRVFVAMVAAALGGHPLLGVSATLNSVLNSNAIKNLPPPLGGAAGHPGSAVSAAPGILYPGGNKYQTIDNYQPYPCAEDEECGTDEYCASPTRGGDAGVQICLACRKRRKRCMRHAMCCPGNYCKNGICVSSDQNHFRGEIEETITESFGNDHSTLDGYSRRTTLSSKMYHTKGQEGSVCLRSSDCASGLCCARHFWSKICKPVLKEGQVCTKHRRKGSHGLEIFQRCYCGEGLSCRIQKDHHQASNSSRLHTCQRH

For `C=CCN1C(=O)[C@@]2(O[C@@H](CCO)[C@H]([Si](C)(C)c3ccc(OC)cc3)[C@H]2C)c2cc(NC(C)=O)ccc21`, the composite z-score is 0.463 in experiment [1]; -0.155 in experiment [2]; -0.255 in experiment [3]; 1.08 in experiment [5]; 1.16 in experiment [6]; 0.363 in experiment [7]. The composite z-score in experiment [8] was determined as 1.44; in experiment [9] it was 1.29; in [10], 0.314; in experiment [11], 0.128; in [13], 1.45; in experiment [14], 0.793. Also, the composite z-score in [15] is 0.509; in experiment [16], 0.0136; in experiment [17] it was -0.0769; in experiment [18], -0.234; in experiment [19], 1.14; in [20] it was 0.71. In addition, the z-score was -1.17 (inactive) in [4] and -3.7 in [12].
For the molecule `CCCC[C@@H]1C[C@H]1[C@@H](NC(=O)c1ccccc1)c1ccc(-c2ccccc2)cc1`, the composite z-score in experiment [1] is -0.616; in experiment [2] it was -0.0102; in [3] it was 0.754; in experiment [5], 0.0096; in experiment [6], -0.372; in [7], 0.0518. Moreover, the composite z-score was determined as 0.12 in experiment [8]; 0.228 in experiment [9]; 0.715 in experiment [10]; 1.34 in [11]; 0.0692 in [13]; 0.232 in experiment [14]. In addition, the composite z-score is 0.596 in [15]; 0.0375 in experiment [16]; 0.1 in [17]; -0.421 in experiment [18]; 0.0036 in experiment [19]; 0.805 in [20]. Besides, the figures for the z-score in experiment [4] and in [12] were -3.53 (inactive) and -2.9, respectively.
In the case of `COC(=O)[C@@]1(Cc2ccc(F)cc2)[C@H]2c3cc(C(=O)N(C)C)n(CCc4c[nH]c5ccc(OC)cc45)c3C[C@H]2CN1C(=O)c1ccccc1`, the composite z-score in experiment [1] is -0.138; in [2] it was 1.76; in [3], 1.31; in [5], -0.162; in experiment [6] it was 0.27; in experiment [7] it was -0.446. Moreover, the composite z-score was -0.108 in experiment [8]; -1.73 in experiment [9]; 0.812 in experiment [10]; 1.47 in experiment [11]; -0.995 in experiment [13]; 1.72 in [14]. The composite z-score was found to be 1.16 in experiment [15]; 0.27 in experiment [16]; 0.764 in experiment [17]; 1.7 in [18]; 2.15 in [19]; 1.04 in [20]. Moreover, the z-score in [4] was -2.71 (inactive); in [12], -1.94.
Take `COc1ccc([Si](C)(C)[C@H]2[C@H](CC(=O)N3Cc4ccccc4C[C@H]3CO)O[C@@]3(C(=O)N(Cc4cccc(I)c4)c4ccccc43)[C@@H]2C)cc1`: the composite z-score in [1] was 0.391; in experiment [2] it was -0.29; in experiment [3], -0.162; in experiment [5], 1.15; in experiment [6], 0.346; in [7], 1.4. Also, the composite z-score in experiment [8] was 1.36; in [9], 1.57; in [10] it was 1.76; in [11] it was 0.276; in experiment [13] it was 0.947; in experiment [14], -0.551. In addition, the composite z-score in experiment [15] was 1.49; in experiment [16], -0.124; in experiment [17], 0.0815; in [18] it was -0.1; in [19], 0.225; in experiment [20] it was -0.0241. Besides, the z-score is -1.73 (inactive) in experiment [4] and -3.8 in experiment [12].
On to `O=P(NCC1(CC2(c3ccccc3)CO2)CC1)(c1ccccc1)c1ccccc1` (stereo not given), for which the composite z-score in experiment [1] was 1.57; in [2] it was 0.29; in experiment [3] it was 1.02; in experiment [5], -0.686; in experiment [6] it was -1.49; in experiment [7] it was -1.28. The composite z-score was -1.37 in experiment [8]; -0.915 in experiment [9]; 0.758 in [10]; -0.498 in experiment [11]; -1.79 in experiment [13]; -0.0905 in [14]. Also, the composite z-score is 0.388 in experiment [15]; -0.0384 in [16]; 0.826 in experiment [17]; -0.45 in experiment [18]; -0.225 in experiment [19]; -0.879 in [20]. In addition, the z-score is -1.45 (inactive) in experiment [4] and -1.17 in experiment [12].
